Data published in PubChem BioAssay AID1159580 (chemical genetic matrix, 2015).
About 2,000 (36%) of roughly 5,500 compounds were called active. About 18% were inconclusive and are not listed. Rule as the data show it: active = normalized growth mostly below about 0.91 (no sharp cut-off); inconclusive = no clear call, values can overlap the other calls; inactive = mostly above about 0.92. The list shows a part of the results.

Experiment: chemical genetic growth profiling, strain panel (AID 1159580);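 also: tested at 20 µM; growth read once vehicle control cultures reached saturation at 30 °C; 1 = growth at the plate median or of vehicle wells; lower values mean less growth of the strain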
Settings: growth OD
[1] = S. cerevisiae deletion strains, locus YAL013W, strain DEP1, hits give low values
[2] = S. cerevisiae deletion strains, locus YDR150W, strain NUM1, hits give low values
[3] = S. cerevisiae deletion strains, locus YGR078C, strain PAC10, hits give low values
[4] = S. cerevisiae deletion strains, locus YGR229C, strain SMI1, hits give low values
[5] = S. cerevisiae deletion strains, locus YMR263W, strain SAP30, hits give low values
[6] = S. cerevisiae deletion strains, locus YNL128W, strain TEP1, hits give low values
[7] = S. cerevisiae deletion strains, locus YPL055C, strain LGE1, hits give low values
[8] = S. cerevisiae deletion strains, locus YPL241C, strain CIN2, hits give low values

Measured: normalized growth

C#CCOS(=O)OC1CCCCC1Oc1ccc(C(C)(C)C)cc1 (configuration not stated)
inactive: [1] 1.01 | S. cerevisiae deletion strains, locus YBR021W, strain FUR4, hits give low values 1.03 | S. cerevisiae deletion strains, locus YBR229C, strain ROT2, hits give low values 1.02 | S. cerevisiae deletion strains, locus YCL029C, strain bik1, hits give low values 1.01 | S. cerevisiae deletion strains, locus YDL035C, strain GPR1, hits give low values 1 | S. cerevisiae deletion strains, locus YDL074C, strain BRE1, hits give low values 1.07 | S. cerevisiae deletion strains, locus YDL101C, strain DUN1, hits give low values 1.02 | S. cerevisiae deletion strains, locus YDL134C, strain PPH21, hits give low values 1.02 | S. cerevisiae deletion strains, locus YDL185W, strain tfp1, hits give low values 0.982 | S. cerevisiae deletion strains, locus YDL192W, strain arf1, hits give low values 1 | S. cerevisiae deletion strains, locus YDR101C, strain arx1, hits give low values 0.987 | [2] 1.02 | S. cerevisiae deletion strains, locus YDR162C, strain NBP2, hits give low values 1.02 | S. cerevisiae deletion strains, locus YDR318W, strain mcm21, hits give low values 1 | S. cerevisiae deletion strains, locus YDR388W, hits give low values 0.994 | S. cerevisiae deletion strains, locus YDR502C, strain sam2, hits give low values 0.993 | S. cerevisiae deletion strains, locus YEL061C, strain CIN8, hits give low values 1.01 | S. cerevisiae deletion strains, locus YER110C, hits give low values 0.998 | S. cerevisiae deletion strains, locus YER155C, strain BEM2, hits give low values 1.02 | S. cerevisiae deletion strains, locus YER167W, strain BCK2, hits give low values 1.01 | S. cerevisiae deletion strains, locus YGL078C, strain dbp3, hits give low values 0.977 | S. cerevisiae deletion strains, locus YGL086W, strain mad1, hits give low values 1 | S. cerevisiae deletion strains, locus YGL248W, strain PDE1, hits give low values 1.02 | [3] 1.02 | S. cerevisiae deletion strains, locus YGR135W, strain pre9, hits give low values 1 | [4] 1.04 | S. cerevisiae deletion strains, locus YGR252W, strain gcn5, hits give low values 0.987 | S. cerevisiae deletion strains, locus YHR030C, strain SLT2, hits give low values 1.02 | S. cerevisiae deletion strains, locus YHR079C, strain IRE1 (second series), hits give low values 0.994 | S. cerevisiae deletion strains, locus YHR094C, strain hxt1, hits give low values 0.988 | S. cerevisiae deletion strains, locus YHR129C, strain ARP1, hits give low values 1.02 | S. cerevisiae deletion strains, locus YHR200W, strain rpn10, hits give low values 0.99 | S. cerevisiae deletion strains, locus YIL066C, strain RNR3, hits give low values 1.02 | S. cerevisiae deletion strains, locus YIL073C, strain SPO22, hits give low values 1.01 | S. cerevisiae deletion strains, locus YIL125W, strain kgd1, hits give low values 0.988 | S. cerevisiae deletion strains, locus YIR030C, strain dcg1, hits give low values 0.984 | S. cerevisiae deletion strains, locus YJL095W, strain BCK1, hits give low values 1.02 | S. cerevisiae deletion strains, locus YJL134W, strain LCB3, hits give low values 1.01 | S. cerevisiae deletion strains, locus YJL168C, strain set2, hits give low values 0.989 | S. cerevisiae deletion strains, locus YJL187C, strain SWE1 (second series), hits give low values 1.02 | S. cerevisiae deletion strains, locus YJR043C, strain POL32, hits give low values 1.01 | S. cerevisiae deletion strains, locus YJR075W, strain HOC1, hits give low values 1.04 | S. cerevisiae deletion strains, locus YKL009W, strain mrt4, hits give low values 0.971 | S. cerevisiae deletion strains, locus YKL068W, hits give low values 0.994 | S. cerevisiae deletion strains, locus YKL085W, strain MDH1 (second series), hits give low values 0.988 | S. cerevisiae deletion strains, locus YKL085W, strain MDH1, hits give low values 0.988 | S. cerevisiae deletion strains, locus YKL190W, strain CNB1, hits give low values 1 | S. cerevisiae deletion strains, locus YKR001C, strain vps1, hits give low values 0.993 | S. cerevisiae deletion strains, locus YLR039C, strain RIC1, hits give low values 1.04 | S. cerevisiae deletion strains, locus YLR058C, strain SHM2, hits give low values 1.02 | S. cerevisiae deletion strains, locus YLR102C, strain apc9, hits give low values 0.983 | S. cerevisiae deletion strains, locus YLR262C, strain YPT6, hits give low values 1.05 | S. cerevisiae deletion strains, locus YLR268W, strain sec22, hits give low values 0.999 | S. cerevisiae deletion strains, locus YLR330W, strain CHS5, hits give low values 1.02 | S. cerevisiae deletion strains, locus YLR342W, strain FKS1 (second series), hits give low values 1.01 | S. cerevisiae deletion strains, locus YLR371W, strain rom2, hits give low values 0.983 | S. cerevisiae deletion strains, locus YLR418C, strain cdc73, hits give low values 1.02 | S. cerevisiae deletion strains, locus YML016C, strain PPZ1, hits give low values 1.02 | S. cerevisiae deletion strains, locus YML032C, strain rad52, hits give low values 0.986 | S. cerevisiae deletion strains, locus YML124C, strain tub3, hits give low values 0.995 | S. cerevisiae deletion strains, locus YMR078C, strain ctf18, hits give low values 0.996 | S. cerevisiae deletion strains, locus YMR223W, strain ubp8, hits give low values 1 | [5] 1.03 | S. cerevisiae deletion strains, locus YMR307W, strain GAS1, hits give low values 1.02 | S. cerevisiae deletion strains, locus YNL067W, strain RPL9B, hits give low values 1.02 | [6] 1.02 | S. cerevisiae deletion strains, locus YNL153C, strain GIM3, hits give low values 1.02 | S. cerevisiae deletion strains, locus YNL233W, strain BNI4, hits give low values 1.03 | S. cerevisiae deletion strains, locus YNL250W, strain rad50, hits give low values 0.992 | S. cerevisiae deletion strains, locus YNL271C, strain bni1, hits give low values 0.978 | S. cerevisiae deletion strains, locus YNL298W, strain CLA4, hits give low values 0.998 | S. cerevisiae deletion strains, locus YNL307C, strain MCK1, hits give low values 0.992 | S. cerevisiae deletion strains, locus YNL322C, strain KRE1, hits give low values 1.02 | S. cerevisiae deletion strains, locus YNR052C, strain pop2, hits give low values 0.987 | S. cerevisiae deletion strains, locus YOL006C, strain TOP1, hits give low values 1.07 | S. cerevisiae deletion strains, locus YOL012C, strain htz1 0.994 | S. cerevisiae deletion strains, locus YOL147C, strain pex11, hits give low values 0.994 | S. cerevisiae deletion strains, locus YOR061W, strain CKA2, hits give low values 1.01 | S. cerevisiae deletion strains, locus YOR069W, strain VPS5, hits give low values 1 | S. cerevisiae deletion strains, locus YOR136W, strain idh2, hits give low values 0.992 | S. cerevisiae deletion strains, locus YOR144C, strain elg1, hits give low values 0.996 | S. cerevisiae deletion strains, locus YOR184W, strain ser1, hits give low values 0.964 | S. cerevisiae deletion strains, locus YOR316C, strain cot1, hits give low values 0.996 | [7] 1.05 | [8] 1.03 | S. cerevisiae deletion strains, locus YPR119W, strain clb2, hits give low values 0.997 | S. cerevisiae deletion strains, locus YPR141C, strain kar3, hits give low values 0.99 | S. cerevisiae deletion strains, locus YPR163C, strain tif3, hits give low values 0.999 | S. cerevisiae deletion strains, locus YPR167C, strain met16, hits give low values 0.994 | S. cerevisiae deletion strains, strain wtn01, hits give low values 0.991 | S. cerevisiae strains, strain wild type, hits give low values 1.01

CC(C)C[C@H](NC(=O)C1OC1C(=O)O)C(=O)NCCCCN=C(N)N (some centres not stated)
inactive: [1] 1.01 | S. cerevisiae deletion strains, locus YAL040C, strain CLN3, hits give low values 0.949 | S. cerevisiae deletion strains, locus YCL061C, strain MRC1 (second series), hits give low values 0.993 | [2] 0.989 | S. cerevisiae deletion strains, locus YDR363W, strain ESC2, hits give low values 1.01 | S. cerevisiae deletion strains, locus YER002W, strain NOP16, hits give low values 0.985 | [3] 0.988 | [4] 1.04 | [5] 0.997 | [6] 0.998 | S. cerevisiae deletion strains, locus YNL175C, strain NOP13, hits give low values 0.984 | S. cerevisiae deletion strains, locus YNL197C, strain WHI3, hits give low values 0.971 | S. cerevisiae deletion strains, locus YNL224C, strain SQS1, hits give low values 1.01 | S. cerevisiae deletion strains, locus YOR083W, strain WHI5 (second series), hits give low values 0.979 | [7] 1.02 | [8] 0.995
